# Screening results: PubChem, National Center for Advancing Translational Sciences (NCATS)
# Shown are actives, neighbours in structure and some others; about 0.2% of the full set was active somewhere.
# miR-21 act – qHTS Assay for Modulators of miRNAs and/orActivators of miR-21 | 340,000 tested, under 10 active | HeLa miR-21 FLuc reporter, luciferase, 48 h | Potency, µM (doses to about 38.3 µM), for inactives: at the highest dose activity change, positive = activation, usual class: activators;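 also: % of control where 0% means no effect; miR-21 action dims this reporter so a rising signal means less miR-21 action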
#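 HeLa cells stably expressing CMV-driven firefly luciferase with a downstream miR-21 binding sequence, endogenously expressing miR-21, were treated with titrations (up to about 40uM final) for 48 hours at 37 degree Celsius. Luciferase luminescence was read after lysis.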
# Anesthetic bind – qHTS Assay for Identification of Novel General Anesthetics; Ferritin light chain (Equus caballus), P02791; apoferritin/1-aminoanthracene competitive binding, fluorescence; Potency, µM (series often up to 77.5 µM), without a hit: top-dose activity change, negative = displacement, usual class: inhibitors; 0.074% of 350,000 active; AID 485281, 2010; also: potency is read from the fitted curve at half-maximal effect; % is scaled to controls: 0 for no effect and ±100 for the full control effect; nearly all actives have a fitted effect of over 20% in size
# Target sequence (P02791 2-175 limits assumed): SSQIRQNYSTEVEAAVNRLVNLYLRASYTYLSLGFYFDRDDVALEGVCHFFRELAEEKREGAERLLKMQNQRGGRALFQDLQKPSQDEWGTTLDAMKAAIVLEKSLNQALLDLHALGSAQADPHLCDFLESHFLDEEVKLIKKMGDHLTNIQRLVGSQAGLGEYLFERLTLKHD
#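 Steps: apoferritin (10 uM) was premixed with half-saturated 1-AMA in PBS, compounds were pin-transferred, plates stood 10 min at room temperature, fluorescence was read at 380/535 nm, and curves were fitted with a Hill equation.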
# LDHA inh – qHTS assay for inhibitors of human lactate dehydrogenase | purified LDHA, NADH/diaphorase-resazurin fluorescence; stronger effect = lower value | AID 1347041, 2019 | activity change, % (values are at about 110 or 230 µM) | 0.15% of 480,000 active | L-lactate dehydrogenase A chain (Homo sapiens), P00338; in the data active = activity change below about -30%; inconclusive = mostly about -25% to -30%;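 also: plate controls were DMSO wells for no effect and wells without enzyme for full effect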
#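 Human LDH5 at 2 nM final in Tris HCl pH 7.4 with 0.06 mM NADH and 0.2 mM pyruvate, reacted 5 minutes at room temperature. Remaining NADH coupled via diaphorase/resazurin; resorufin fluorescence read at 0 and 20 minutes, normalized to enzyme-free and DMSO wells.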
# Numbers without * were called inactive; ? = inconclusive; . = not tested or not shown. Unless noted, calls follow the shape of the dose curve; as a rule, active = well fitted curve in the direction sought with a large enough effect; inconclusive = small, poorly fitted or top-dose-only effect, or another doubt; inactive = no such curve, though single readings can be large; an effect the other way counts as inactive or inconclusive.
SMILES,miR-21 act,Anesthetic bind,LDHA inh
CC(NCC(=O)Nc1ccccc1C(=O)NC1CC1)c1ccc(S(N)(=O)=O)cc1 (centres undefined),.,.,-32.7*
Cn1c(-c2ccccc2)c(C(=O)CC#N)c2ccccc21,0.7%,?,-14.5
COc1ccccc1SC(C(=O)NC1CC1)c1ccccc1 (centres undefined),.,.,-4.3
CCOC(=O)C1CCN([C@H]2CS(=O)(=O)C[C@@H]2S(=O)(=O)c2ccc(OC)cc2)CC1,.,.,4.8
Cc1ccc(NC(=O)CSc2nnc(C)c(=O)n2N)cc1,0.6%,-6.6%,-5.9
O=C(O)c1cnc(-c2ccccc2)nc1Sc1ccc(Cl)cc1,0.7%,8.1%,-9.7
CC(CCC(C)C(C)(C)C)[C@@H]1CC[C@H]2C3C[C@H](OS(O)(=S)=S)[C@H]4C[C@H](OS(O)(=S)=S)[C@@H](OS(O)(=S)=S)C[C@]4(C)[C@H]3CC[C@]12C (some centres undefined) (tested in a mixture with another compound),.,.,-94.0*
CC(=O)c1ccc(NS(=O)(=O)c2ccc(CC(C)C)cc2)cc1,6.2%,35.5µM*,5.4
Cc1cccc(N2CCN(C(=O)Cn3nc(C)n4cccc4c3=O)CC2C)c1 (centres undefined),4.0%,?,-2.8
